In PubChem BioAssay:
Records with an inconclusive call do not appear. Activity calls are given as the source filed them.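 The calls were made as follows, unless noted: active = growth inhibition above 25% in both replicates, a cutoff set 3 SD above the mean; inconclusive = above 25% in only one replicate; inactive = the rest.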

Columns and labels:
[1] = Her2 expression decrease, cell viability multiplex – SKBR3 breast tumor cells, AlphaScreen, ATP viability, primary screen (AID 461;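 active = Her2 level under about 52% in both replicate screens, with viability over 70% of control, limit read from the data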;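 as to Her2 level: lower value means less Her2 protein in the cells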;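 as to viability: percent of carrier control wells set as 100% viability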); settings: SKBR3 Her2 protein level, 18-24 h, measured here: SKBR3 viability, ATP luminescence, at 10 µM
[2] = target: Receptor tyrosine-protein kinase erbB-2 (Homo sapiens) (UniProt P04626); experiment: as above; settings: 18-24 h, at 10 µM, stronger effect = lower value
[3] = reduced viability of SK-BR-3 breast cancer cells – cell-based, 24 h, human, pilot screen (AID 572;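 active = viability at or below 10% of carrier control in both of two separate runs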;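 also: compound exposure lasted between 18 and 24 h rather than exactly 24 h; 100% = carrier-treated control wells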); settings: SK-BR-3 viability, CellTiter-Glo luminescence, at 10 µM, stronger effect = lower value
[4] = HUVEC growth inhibition – cell-based, human, primary screen (AID 575;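 active = viability at or below 30% in both replicate assays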;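 also: 100% = median of untreated cell wells with 0.1% DMSO on each plate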); settings: HUVEC proliferation, CellTiter-Glo luminescence, 72 h; at 10 µM; stronger effect = lower value
[5] = H69AR cell proliferation blockers – human, duplicate replicates, primary screen (AID 580;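 active = viability at or under a set limit in both replicates, limit being median viability minus 3 SD, cut at about 48% in these data, passing the limit was not always enough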;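 also: 100% = mean luminescence of untreated wells and 0% = no signal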); settings: H69AR lung tumor cells viability, ATP luminescence, 72 h; at 10 µM; stronger effect = lower value
[6] = MRP1 drug-resistance reversers in H69AR cells – cell-based, doxorubicin co-treatment, pilot screen (AID 601;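 active = viability loss from added drug above about 55%, and viability with drug at most 40%, in both replicates, limit read from the data, passing the limit was not always enough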); settings: CellTiter-Glo, 72 h, at 10 µM; for differential viability (reversal): stronger effect = higher value
[7] = yeast transport mutant growth inhibition pilot in 384-well plates, post-Golgi transport modulator project (AID 636; in the data active = inhibition above about 31%); settings: absorbance 615 nm, about 18 h, stronger effect = higher value
[8] = growth suppression of yeast trafficking mutant, preliminary HTS, modulators of trafficking downstream of Golgi apparatus project, 1536-format plate, OD 615 nm (AID 637; in the data active = inhibition above about 30%); settings: yeast transport mutant growth, absorbance 615 nm, 18 h; stronger effect = higher value
[9] = S. cerevisiae growth inhibition in permissive medium (OD615), pilot counter-assay for S. cerevisiae lifespan shortening project, permissive growth control (AID 705); settings: OD615, 24 h, at 10 µM, stronger effect = higher value
[10] = S. cerevisiae growth inhibition in restrictive medium, OD615, pilot screen, restrictive growth control, yeast lifespan reduction project (AID 706;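 active = growth inhibition above a set limit, 3 SD over mean compound inhibition, in both replicates, cut at about 43% in these data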;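 also: modified DeaD lifespan yeast strain shifted to restrictive glucose medium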); settings: OD615, 48 h, at 10 µM, stronger effect = higher value
[11] = doxorubicin toxicity protection in MRP-1 cells – H69AR cells, CellTiter-Glo, duplicate, MRP-1 activator project, pilot screen (AID 807;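 active = viability increase at or above a cutoff of the median across tested compounds plus 3 SD, cut at about 8.5% in these data, passing the limit was not always enough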;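 also: compound pretreatment 18-22 h then 72 h combined with doxorubicin; 0% = doxorubicin alone and 100% = vehicle without doxorubicin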); settings: H69AR viability with doxorubicin, CellTiter-Glo luminescence; at 10 µM; stronger effect = higher value
[12] = viability of HCT116 without oncogenic beta-catenin – human colon tumor cells, pilot screen (AID 823;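 active = cell viability at or below a set limit in both duplicate runs, the limit being the all-compound median minus 4 SD, cut at about 23% in these data, passing the limit was not always enough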;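 also: 0% = wells killed by 20 µM Hyamine and 100% = untreated DMSO cell wells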); settings: HCT116 beta-catenin knockout viability, CellTiter-Glo, 60 h; at 10 µM; stronger effect = lower value
[13] = viability of PTEN-null HCT116 cells – cell-based, HCT116 clonal line, CellTiter-Glo, pilot screen (AID 824;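 active = viability at or below 27.92% in each of two runs, the all-compound median minus 4 SD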;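 also: 0% = 20 µM Hyamine control and 100% = vehicle cell control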); settings: HCT116 PTEN-deleted viability, 60 h, at 10 µM, stronger effect = lower value
[14] = RAM pathway blockade in budding yeast – dse1pr::URA3 reporter, 5-FOA selection, pilot screen (AID 869;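 active = inhibition over a set limit, the all-compound mean plus 3 SD, in both replicate runs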;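 also: 0% = DMSO wells with no growth and 100% = 10 µM 1-NA-PP1 with full growth; RAM network block rescues cells from 5-FOA so hits raise OD615 growth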); settings: S. cerevisiae dse1pr::URA3 5-FOA growth, OD615, 2 d; at 10 µM; stronger effect = higher value; strain carries analog-sensitive mutant Cbk1 kinase
[15] = RAM signaling pathway blockade in yeast – S. cerevisiae, Pdr1DBD-CYC8 efflux-inhibited sensitized strain, primary screen (AID 1298;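 active = RAM network inhibition above 8.4% in each of two replicates, 3 SD over the compound average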;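 also: 0% = DMSO untreated cells without growth and 100% = 10 µM 1-NA-PP1 full growth; higher means more yeast growth rescued from 5-FOA killing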); settings: S. cerevisiae cbk1-as DSE1-URA3 strain, 5-FOA growth OD615, 2 d; at 50 µM; stronger effect = higher value
[16] = H69AR cells + 2 uM doxorubicin, measured here: viability with 2 uM doxorubicin, stronger effect = lower value
[17] = H69AR cells, compound alone cytotoxicity

Sequence of Receptor tyrosine-protein kinase erbB-2 (Homo sapiens) (P04626 whole entry, looked up): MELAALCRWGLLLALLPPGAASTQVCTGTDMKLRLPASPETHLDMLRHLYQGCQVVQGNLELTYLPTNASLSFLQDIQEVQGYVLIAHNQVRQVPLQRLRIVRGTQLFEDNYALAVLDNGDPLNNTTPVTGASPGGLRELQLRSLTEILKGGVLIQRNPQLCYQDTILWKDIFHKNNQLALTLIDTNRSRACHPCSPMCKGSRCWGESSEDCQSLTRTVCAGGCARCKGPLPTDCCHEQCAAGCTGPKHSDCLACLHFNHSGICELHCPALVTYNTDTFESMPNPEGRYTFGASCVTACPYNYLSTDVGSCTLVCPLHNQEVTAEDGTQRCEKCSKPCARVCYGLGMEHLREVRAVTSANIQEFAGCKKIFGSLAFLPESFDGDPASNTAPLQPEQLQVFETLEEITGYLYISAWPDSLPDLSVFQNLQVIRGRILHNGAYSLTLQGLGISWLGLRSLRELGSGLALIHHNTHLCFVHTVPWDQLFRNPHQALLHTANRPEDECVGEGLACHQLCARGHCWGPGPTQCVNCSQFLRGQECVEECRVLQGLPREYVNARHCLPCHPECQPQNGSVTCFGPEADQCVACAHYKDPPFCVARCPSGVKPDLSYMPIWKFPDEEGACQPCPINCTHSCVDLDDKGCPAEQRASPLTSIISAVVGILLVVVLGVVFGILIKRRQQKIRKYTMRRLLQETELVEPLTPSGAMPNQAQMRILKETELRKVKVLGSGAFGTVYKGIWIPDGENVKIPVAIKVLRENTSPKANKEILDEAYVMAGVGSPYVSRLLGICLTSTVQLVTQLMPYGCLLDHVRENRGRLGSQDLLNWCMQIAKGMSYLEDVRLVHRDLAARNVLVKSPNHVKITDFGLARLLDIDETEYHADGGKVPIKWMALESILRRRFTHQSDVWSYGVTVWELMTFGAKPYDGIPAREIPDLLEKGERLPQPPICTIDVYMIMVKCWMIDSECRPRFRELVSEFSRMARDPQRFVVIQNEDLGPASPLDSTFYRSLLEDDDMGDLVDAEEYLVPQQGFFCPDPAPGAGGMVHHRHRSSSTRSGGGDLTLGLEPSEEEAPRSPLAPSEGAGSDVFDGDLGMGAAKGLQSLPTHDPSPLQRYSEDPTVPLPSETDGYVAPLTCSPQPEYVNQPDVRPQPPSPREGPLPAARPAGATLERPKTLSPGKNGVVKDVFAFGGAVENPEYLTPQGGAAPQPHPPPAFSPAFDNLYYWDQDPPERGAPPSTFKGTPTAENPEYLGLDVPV

Row | SMILES | viability [1] [%] | Her2 level [2] | viability [3] | viability [4] | viability [5] | differential viability (reversal) ([6]; H69AR cells + 2 uM doxorubicin) | viability [6, 16] [%] | viability [6, 17] [%] | inhibition [7] | inhibition [8] | growth inhibition [9] | growth inhibition [10] | viability increase [11] | viability [12] | viability [13] | inhibition [14] | RAM network inhibition [15]
1 | COc1ccc(C2C(C(=O)N3CCC(C)CC3)c3ccccc3C(=O)N2C)cc1 (stereo not drawn) | 109 | 112% (inactive) | 109% (inactive) | 108% (inactive) | 94.9% (inactive) | -1.18% (inactive) | 96.1 | 94.9 | 1.23% (inactive) | 9.84% (inactive) | -17% (inactive) | -12% (inactive) | -2.5% (inactive) | 83.3% (inactive) | 82.9% (inactive) | 2.41% (inactive) | 7.41% (inactive)
2 | CCOC(=O)c1ccc(-n2c(C)nc3c(cnn3-c3ccccc3C)c2=O)cc1 | 94 | 108% (inactive) | 94% (inactive) | 117% (inactive) | 98.1% (inactive) | -3.79% (inactive) | 102 | 98.1 | -0.8% (inactive) | -3.93% (inactive) | 2.42% (inactive) | 2.89% (inactive) | -0.28% (inactive) | 94.4% (inactive) | 91% (inactive) | 1.17% (inactive) | 2.95% (inactive)
3 | O=C(CSc1nc2c(c(=O)n1-c1ccc(F)cc1)SCC2)NCC1CCCO1 (stereo not drawn) | 93.5 | 101% (inactive) | 93.5% (inactive) | 92.6% (inactive) | 105% (inactive) | 12% (inactive) | 92.6 | 105 | -2.4% (inactive) | -1.61% (inactive) | -8.12% (inactive) | -16.6% (inactive) | -3.46% (inactive) | 98.2% (inactive) | 90.9% (inactive) | 1.46% (inactive) | 5.77% (inactive)
4 | Cc1ccccc1-n1c(Cn2c(=O)sc3ccccc32)nnc1SCC(N)=O | 96.5 | 94.5% (inactive) | 96.5% (inactive) | 92.3% (inactive) | 84.8% (inactive) | 6.29% (inactive) | 78.6 | 84.8 | -6.27% (inactive) | -1.97% (inactive) | -3.65% (inactive) | -3.06% (inactive) | 1.68% (inactive) | 107% (inactive) | 106% (inactive) | 0.455% (inactive) | 4.35% (inactive)
5 | O=C(NCCN1C(=O)C2C3C=CC(C3)C2C1=O)N1CCCCC1 (stereo not drawn) | 122 | 112% (inactive) | 122% (inactive) | 100% (inactive) | 103% (inactive) | 6.97% (inactive) | 96.5 | 103 | 4.93% (inactive) | -4.83% (inactive) | -11.7% (inactive) | 0.245% (inactive) | -0.67% (inactive) | 102% (inactive) | 95.1% (inactive) | 2.13% (inactive) | 3.08% (inactive)
6 | CC1(C)CC(=O)c2cnc(NC(=O)CCc3ccccc3)nc2C1 | 93 | 82% (inactive) | 93% (inactive) | 112% (inactive) | 90.2% (inactive) | 0.98% (inactive) | 89.2 | 90.2 | -0.65% (inactive) | -4.5% (inactive) | -7.5% (inactive) | -11.6% (inactive) | 1.81% (inactive) | 97.6% (inactive) | 101% (inactive) | 1.27% (inactive) | 6.48% (inactive)
7 | COCCn1cc(C(=O)c2ccccc2OCC(=O)Nc2cc(C)on2)cc(C#N)c1=O | 82.5 | 115% (inactive) | 82.5% (inactive) | 89% (inactive) | 108% (inactive) | 6.63% (inactive) | 102 | 108 | -2.76% (inactive) | -1.17% (inactive) | -25.8% (inactive) | -14% (inactive) | -0.5% (inactive) | 92.9% (inactive) | 99.5% (inactive) | 1.68% (inactive) | 3.2% (inactive)
8 | CCOC(=O)Cc1ccc(NS(=O)(=O)c2ccc(SC)cc2)cc1 | 89 | 88% (inactive) | 89% (inactive) | 67.9% (inactive) | 86.7% (inactive) | 3.83% (inactive) | 82.8 | 86.7 | -5.54% (inactive) | -5.08% (inactive) | 6.06% (inactive) | -1.98% (inactive) | -4.85% (inactive) | 94.4% (inactive) | 88.1% (inactive) | 0.825% (inactive) | 2.83% (inactive)
9 | CC1Cc2nc(SCC(=O)Nc3nccs3)n(C)c(=O)c2S1 (stereo not drawn) | 90 | 89% (inactive) | 90% (inactive) | 72.7% (inactive) | 77.8% (inactive) | -0.05% (inactive) | 77.8 | 77.8 | -5.07% (inactive) | -1.67% (inactive) | -2.9% (inactive) | -5.05% (inactive) | -2.52% (inactive) | 105% (inactive) | 96.7% (inactive) | 1.56% (inactive) | 6.27% (inactive)
